# Measurements from the supplement of paper PMC6607015.
# Structures can show the parent of a compound that is named as a salt.
# Legend:
# Conditions in all cases: compound concentration in added solution (µM; 5 µl added to 20 µl cells): 10; 18 h
# A431 [1] = assay: LBPA endosome anti-LBPA integrated intensity (sum per cell), Z-score; higher = more LBPA staining
# Summary of the method: (§1)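 After 18 h on 5 µl of 10 µM compound solution in duplicate 384-well imaging plates, HeLa MZ or A431 cells, seeded at 3,500 per well in 20 µl, were fixed with 4% PFA. They were then labelled with 6C4 anti-LBPA antibody, filipin, propidium iodide and CellTracker green, and four 20× fields were recorded per well. Integrated LBPA or filipin intensity per cell, whole-cell or within LBPA endosomes, came from MetaXpress segmentation and was normalised to Z-scores in AcuityXpress.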
# HeLa MZ [2] = assay: as above
# Summary of the method: as §1
# A431 [3] = assay: whole-cell filipin (free cholesterol) integrated intensity, Z-score; higher = more cholesterol staining
# Summary of the method: as §1
# HeLa MZ [4] = assay: as above
# Summary of the method: as §1
# A431 [5] = assay: filipin (cholesterol) integrated intensity within LBPA endosomes, Z-score; higher = more cholesterol in LBPA endosomes
# Summary of the method: as §1
# HeLa MZ [6] = assay: as above
# Summary of the method: as §1
Structure (SMILES),LBPA endosome anti-LBPA integrated intensity (z-score) (A431 [1]),LBPA endosome anti-LBPA integrated intensity (z-score) (HeLa MZ [2]),whole-cell filipin (z-score) (A431 [3]),whole-cell filipin (z-score) (HeLa MZ [4]),filipin (z-score) (A431 [5]),filipin (z-score) (HeLa MZ [6])
C=CCOC(Cn1ccnc1)c1ccc(Cl)cc1Cl (stereo not given) [Enilconazole],-0.206,-0.741,0.571,0.192,-0.128,-0.352
CCOC(=O)c1ccc(OC(=O)CCCCCNC(=N)N)cc1 [Gabexate mesilate],-0.44,0.019,0.196,0.0139,-0.481,-0.456
CO/N=C(\C(=O)N[C@@H]1C(=O)N2C(C(=O)O)=C(C[N+]3(C)CCCC3)CS[C@H]12)c1csc(N)n1 [Cefepime hydrochloride],-0.483,-1.02,-0.176,-0.327,-0.47,-0.504
CC(=O)N(O)CCCCCNC(=O)CCC(=O)N(O)CCCCCNC(=O)CCC(=O)N(O)CCCCCN [Deferoxamine mesylate],-0.408,-0.755,0.541,-0.469,-0.422,-0.499
CC(C)C(=O)Nc1ccc([N+](=O)[O-])c(C(F)(F)F)c1 [Flutamide],-0.32,0.353,-0.407,-0.0656,-0.384,-0.392
CCCNC(=O)NS(=O)(=O)c1ccc(Cl)cc1 [Chlorpropamide],-0.658,-1.65,-0.845,-0.558,-0.591,-0.571
CNCCC=C1c2ccccc2C=Cc2ccccc21 [Norcyclobenzaprine],3.26,2.08,1.91,1.02,3.06,3.6
CCCc1nc2c(C)cc(-c3nc4ccccc4n3C)cc2n1Cc1ccc(-c2ccccc2C(=O)O)cc1 [Telmisartan],-0.132,0.924,0.0869,0.281,-0.34,-0.264
COc1cnc(NS(=O)(=O)c2ccc(N)cc2)nc1 [Sulfameter],-0.428,-0.0725,-0.426,-0.359,-0.447,-0.542
CC(=O)O[C@H]1C[C@@H]2CC[C@@H]3[C@H](CC[C@@]4(C)[C@H]3C[C@H]([N+]3(C)CCCCC3)[C@@H]4OC(C)=O)[C@@]2(C)C[C@@H]1N1CCCCC1 [Vecuronium bromide],-0.413,0.00655,0.0669,-0.181,-0.445,-0.215
C#C[C@]1(O)CC[C@H]2[C@@H]3[C@H](C)CC4=C(CCC(=O)C4)[C@H]3CC[C@@]21C [Tibolone],-0.522,-0.57,-0.775,-0.295,-0.476,-0.561
C[C@H]1[C@H](NC(=O)/C(=N\OC(C)(C)C(=O)O)c2csc(N)n2)C(=O)N1S(=O)(=O)O [Aztreonam],-0.461,-0.629,-0.642,-0.428,-0.521,-0.607
C[C@@H]1CCC[C@H](C)N1NC(=O)c1ccc(Cl)c(S(N)(=O)=O)c1 [Clopamide],-0.569,-1.24,-0.626,-0.712,-0.503,-0.648
Cc1cccc(Nc2ccccc2C(=O)O)c1C [Mefenamic acid],-0.573,-1.34,-0.793,-0.4,-0.497,-0.72
COc1ccc2[nH]cc(CCNC(C)=O)c2c1 [Melatonin],-0.518,0.193,-0.621,-0.435,-0.528,-0.543
CCCCC1C(=O)N(c2ccccc2)N(c2ccc(O)cc2)C1=O (stereo not given) [Oxyphenbutazone],-0.518,-0.9,0.131,0.127,-0.41,-0.527
Cc1c(N)c(=O)n(-c2ccccc2)n1C [Ampyrone],-0.478,-0.409,-0.998,-1.26,-0.379,-0.625
Nc1nc(=O)c2c([nH]1)NC[C@@H](CNc1ccc(C(=O)N[C@@H](CCC(=O)O)C(=O)O)cc1)N2C=O [Folinic acid calcium salt],-0.476,-0.265,-0.437,-0.13,-0.451,-0.42
CC[N+](CC)(CC)CCOc1cccc(OCC[N+](CC)(CC)CC)c1OCC[N+](CC)(CC)CC [Gallamine triethiodide],-0.558,-0.807,-0.891,-0.384,-0.526,-0.576
CCc1c(C)[nH]c2c1C(=O)C(CN1CCOCC1)CC2 (stereo not given) [Molindone hydrochloride],-0.564,-0.568,-0.123,-0.707,-0.506,-0.344
CCC1(c2ccccc2)NC(=O)N(C)C1=O (stereo not given) [Mephenytoin],-0.412,-0.524,-0.0979,-0.325,-0.496,-0.516
CN(C)CCC=C1c2ccccc2C=Cc2ccccc21 [Cyclobenzaprine hydrochloride],2.59,2.51,1.71,0.233,2.57,2.22
CCCCC(CC)CN1CN(CC(CC)CCCC)CC(C)(N)C1 (stereo not given) [Hexetidine],0.287,-1.15,1.01,-0.0808,0.351,-0.116
O=C1CCC(N2C(=O)c3ccccc3C2=O)C(=O)N1 (stereo not given) [Thalidomide],-0.476,-0.403,-0.887,-1.09,-0.544,-0.68
COc1c(N2C[C@@H]3CCCN[C@@H]3C2)c(F)cc2c(=O)c(C(=O)O)cn(C3CC3)c12 [Moxifloxacin],-0.595,-1.37,-0.138,-0.0544,-0.469,-0.207
